According to the supplement of paper PMC10849652:
Targets with a hit are over-represented here; the source holds about 7,900 in all. About 0.6% of all pairs of compound and target were hits. Unmarked numbers belong to inactive results.

Legend:
Assay in all cases: log2 fold change, soluble protein after heating vs DMSO (PISA); higher = thermal stabilisation; K562 cells, 10 uM, 30 min; active = over 0.2 and 3.5 SD of the protein, either way, in both replicates (recomputed)
[1] = compound: CC[C@@H]1C(=O)N(C)c2cnc(Nc3ccc(C(=O)NC4CCN(C)CC4)cc3OC)nc2N1C1CCCC1
Outline: (§1)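 Thermal stability values are relative to control samples and come from duplicates. They are expressed as log2 fold changes. For measurement, K562 cells (2×10^6 cells/mL) received 10 μM compound for 30 min, and aliquots were heated for 3 min over 48°C-58°C, pooled, and extracted at 4°C in PBS with 0.5% NP-40. Soluble protein, the supernatant after 21,000xg for 90 min, was quantified by TMTpro 16plex LC-MS/MS with equalised channel sums.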

volasertib = compound: CC[C@@H]1C(=O)N(C)c2cnc(Nc3ccc(C(=O)N[C@H]4CC[C@H](N5CCN(CC6CC6)CC5)CC4)cc3OC)nc2N1C(C)C [volasertib]
Outline: as §1

[2] = compound: CC[C@H](C)N1C=C(C2=C(C=C(C=C21)C3=CN=C(C=C3)N4CCNCC4)C(=O)NCC5=C(C=C(NC5=O)C)C)C
Outline: as §1

epoxomicin = compound: CC[C@H](C)[C@@H](C(=O)N[C@@H]([C@@H](C)O)C(=O)N[C@@H](CC(C)C)C(=O)[C@]1(CO1)C)NC(=O)[C@H]([C@@H](C)CC)N(C)C(=O)C [epoxomicin]
Outline: as §1

[3] = compound: CCn1c(C(=O)N(C2CC2)C2CC2)cc2c3c(ncn3C)c(Nc3cc(C)n(C)n3)nc21
Outline: as §1

[4] = compound: CCn1cc(-c2ccnc3[nH]c(-c4cccc(CN(C)C)c4)cc23)c(-c2ccc(NC(=O)N(C)C)cc2)n1
Outline: as §1

[5] = compound: CN(C)CC(=O)Nc1ccc2[nH]c(=O)c3ccccc3c2c1
Outline: as §1

rosiglitazone = compound: CN(CCOC1=CC=C(C=C1)C[C@H]2C(=O)NC(=O)S2)C3=CC=CC=N3 (racemic) [rosiglitazone]
Outline: as §1

[6] = compound: CN1C2=C(C3=C1C(=O)N(N=C3)CC4=CC(=CC=C4)N)SC(=C2)S(=O)C
Outline: as §1

[7] = compound: CN1CCC(CNc2ccc3ncc(-c4cccc(OC(F)(F)F)c4)n3n2)CC1
Outline: as §1

saracatinib = compound: CN1CCN(CCOc2cc(OC3CCOCC3)c3c(Nc4c(Cl)ccc5c4OCO5)ncnc3c2)CC1 [saracatinib]
Outline: as §1

sotrastaurin = compound: CN1CCN(c2nc(C3=C(c4c[nH]c5ccccc45)C(=O)NC3=O)c3ccccc3n2)CC1 [sotrastaurin]
Outline: as §1

alvocidib = compound: CN1CC[C@H](c2c(O)cc(O)c3c(=O)cc(-c4ccccc4Cl)oc23)[C@H](O)C1 [alvocidib]
Outline: as §1

Tubastatin A = compound: CN1CCc2c(c3ccccc3n2Cc2ccc(C(=O)NO)cc2)C1 [Tubastatin A]
Outline: as §1

[8] = compound: CNC(=O)C1=CC=CC=C1NC2=NC(=NC=C2Cl)NC3=C(C=C(C=C3)N4CCOCC4)OC
Outline: as §1

defactinib = compound: CNC(=O)c1ccc(Nc2ncc(C(F)(F)F)c(NCc3nccnc3N(C)S(C)(=O)=O)n2)cc1 [defactinib]
Outline: as §1

rucaparib = compound: CNCc1ccc(-c2[nH]c3cc(F)cc4c3c2CCNC4=O)cc1 [rucaparib]
Outline: as §1

[9] = compound: CNc1nc(-c2ccc3c(N)n[nH]c3c2)cc(N2C[C@@H](C(=O)NC3CCCCC3)CC[C@H]2C)n1
Outline: as §1

encorafenib = compound: COC(=O)N[C@@H](C)CNc1nccc(-c2cn(C(C)C)nc2-c2cc(Cl)cc(NS(C)(=O)=O)c2F)n1 [encorafenib]
Outline: as §1

[10] = compound: COC(=O)[C@H](CCSC)NC(=O)C1=C(C=C(C=C1)NC[C@H](CS)N)C2=CC=CC=C2
Outline: as §1

Chain of UniProt Q8WWC4 (Q8WWC4 whole entry, looked up): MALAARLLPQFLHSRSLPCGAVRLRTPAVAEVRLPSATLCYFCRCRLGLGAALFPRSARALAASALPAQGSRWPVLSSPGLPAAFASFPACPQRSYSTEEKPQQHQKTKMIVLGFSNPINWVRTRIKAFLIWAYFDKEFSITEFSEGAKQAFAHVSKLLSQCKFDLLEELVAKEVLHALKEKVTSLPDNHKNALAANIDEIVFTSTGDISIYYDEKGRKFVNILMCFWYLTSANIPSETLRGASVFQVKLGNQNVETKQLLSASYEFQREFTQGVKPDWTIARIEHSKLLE
Chain of UniProt P52294 (P52294 whole entry, looked up): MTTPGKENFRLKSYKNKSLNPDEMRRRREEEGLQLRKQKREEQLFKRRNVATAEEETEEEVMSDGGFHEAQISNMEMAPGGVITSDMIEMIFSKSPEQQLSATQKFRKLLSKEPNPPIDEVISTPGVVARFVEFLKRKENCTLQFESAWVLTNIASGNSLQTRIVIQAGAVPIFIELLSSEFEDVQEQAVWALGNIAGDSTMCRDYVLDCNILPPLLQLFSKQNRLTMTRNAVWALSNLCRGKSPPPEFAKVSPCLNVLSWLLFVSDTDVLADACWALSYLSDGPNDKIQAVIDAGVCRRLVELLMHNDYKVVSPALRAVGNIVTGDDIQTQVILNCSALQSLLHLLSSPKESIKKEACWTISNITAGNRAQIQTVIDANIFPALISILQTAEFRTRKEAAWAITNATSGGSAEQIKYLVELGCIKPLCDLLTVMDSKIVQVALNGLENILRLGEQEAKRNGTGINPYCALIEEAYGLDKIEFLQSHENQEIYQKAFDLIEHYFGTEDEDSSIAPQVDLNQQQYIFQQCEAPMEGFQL
Chain of UniProt Q13422 (Q13422 whole entry, looked up): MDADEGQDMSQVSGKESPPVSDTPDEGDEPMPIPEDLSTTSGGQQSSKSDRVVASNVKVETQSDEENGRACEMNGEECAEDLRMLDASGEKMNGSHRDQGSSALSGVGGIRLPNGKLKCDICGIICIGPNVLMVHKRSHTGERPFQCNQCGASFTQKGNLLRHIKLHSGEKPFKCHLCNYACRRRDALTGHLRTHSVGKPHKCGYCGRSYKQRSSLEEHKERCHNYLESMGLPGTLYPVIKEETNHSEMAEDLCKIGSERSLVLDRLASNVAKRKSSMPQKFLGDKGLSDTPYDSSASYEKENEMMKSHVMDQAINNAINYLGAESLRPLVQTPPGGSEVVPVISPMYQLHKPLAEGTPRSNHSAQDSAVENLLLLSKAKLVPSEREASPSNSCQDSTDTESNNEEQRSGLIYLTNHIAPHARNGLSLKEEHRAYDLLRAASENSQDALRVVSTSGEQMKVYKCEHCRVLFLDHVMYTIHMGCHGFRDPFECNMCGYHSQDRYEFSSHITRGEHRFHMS
Chain of UniProt Q14676 (Q14676 whole entry, looked up): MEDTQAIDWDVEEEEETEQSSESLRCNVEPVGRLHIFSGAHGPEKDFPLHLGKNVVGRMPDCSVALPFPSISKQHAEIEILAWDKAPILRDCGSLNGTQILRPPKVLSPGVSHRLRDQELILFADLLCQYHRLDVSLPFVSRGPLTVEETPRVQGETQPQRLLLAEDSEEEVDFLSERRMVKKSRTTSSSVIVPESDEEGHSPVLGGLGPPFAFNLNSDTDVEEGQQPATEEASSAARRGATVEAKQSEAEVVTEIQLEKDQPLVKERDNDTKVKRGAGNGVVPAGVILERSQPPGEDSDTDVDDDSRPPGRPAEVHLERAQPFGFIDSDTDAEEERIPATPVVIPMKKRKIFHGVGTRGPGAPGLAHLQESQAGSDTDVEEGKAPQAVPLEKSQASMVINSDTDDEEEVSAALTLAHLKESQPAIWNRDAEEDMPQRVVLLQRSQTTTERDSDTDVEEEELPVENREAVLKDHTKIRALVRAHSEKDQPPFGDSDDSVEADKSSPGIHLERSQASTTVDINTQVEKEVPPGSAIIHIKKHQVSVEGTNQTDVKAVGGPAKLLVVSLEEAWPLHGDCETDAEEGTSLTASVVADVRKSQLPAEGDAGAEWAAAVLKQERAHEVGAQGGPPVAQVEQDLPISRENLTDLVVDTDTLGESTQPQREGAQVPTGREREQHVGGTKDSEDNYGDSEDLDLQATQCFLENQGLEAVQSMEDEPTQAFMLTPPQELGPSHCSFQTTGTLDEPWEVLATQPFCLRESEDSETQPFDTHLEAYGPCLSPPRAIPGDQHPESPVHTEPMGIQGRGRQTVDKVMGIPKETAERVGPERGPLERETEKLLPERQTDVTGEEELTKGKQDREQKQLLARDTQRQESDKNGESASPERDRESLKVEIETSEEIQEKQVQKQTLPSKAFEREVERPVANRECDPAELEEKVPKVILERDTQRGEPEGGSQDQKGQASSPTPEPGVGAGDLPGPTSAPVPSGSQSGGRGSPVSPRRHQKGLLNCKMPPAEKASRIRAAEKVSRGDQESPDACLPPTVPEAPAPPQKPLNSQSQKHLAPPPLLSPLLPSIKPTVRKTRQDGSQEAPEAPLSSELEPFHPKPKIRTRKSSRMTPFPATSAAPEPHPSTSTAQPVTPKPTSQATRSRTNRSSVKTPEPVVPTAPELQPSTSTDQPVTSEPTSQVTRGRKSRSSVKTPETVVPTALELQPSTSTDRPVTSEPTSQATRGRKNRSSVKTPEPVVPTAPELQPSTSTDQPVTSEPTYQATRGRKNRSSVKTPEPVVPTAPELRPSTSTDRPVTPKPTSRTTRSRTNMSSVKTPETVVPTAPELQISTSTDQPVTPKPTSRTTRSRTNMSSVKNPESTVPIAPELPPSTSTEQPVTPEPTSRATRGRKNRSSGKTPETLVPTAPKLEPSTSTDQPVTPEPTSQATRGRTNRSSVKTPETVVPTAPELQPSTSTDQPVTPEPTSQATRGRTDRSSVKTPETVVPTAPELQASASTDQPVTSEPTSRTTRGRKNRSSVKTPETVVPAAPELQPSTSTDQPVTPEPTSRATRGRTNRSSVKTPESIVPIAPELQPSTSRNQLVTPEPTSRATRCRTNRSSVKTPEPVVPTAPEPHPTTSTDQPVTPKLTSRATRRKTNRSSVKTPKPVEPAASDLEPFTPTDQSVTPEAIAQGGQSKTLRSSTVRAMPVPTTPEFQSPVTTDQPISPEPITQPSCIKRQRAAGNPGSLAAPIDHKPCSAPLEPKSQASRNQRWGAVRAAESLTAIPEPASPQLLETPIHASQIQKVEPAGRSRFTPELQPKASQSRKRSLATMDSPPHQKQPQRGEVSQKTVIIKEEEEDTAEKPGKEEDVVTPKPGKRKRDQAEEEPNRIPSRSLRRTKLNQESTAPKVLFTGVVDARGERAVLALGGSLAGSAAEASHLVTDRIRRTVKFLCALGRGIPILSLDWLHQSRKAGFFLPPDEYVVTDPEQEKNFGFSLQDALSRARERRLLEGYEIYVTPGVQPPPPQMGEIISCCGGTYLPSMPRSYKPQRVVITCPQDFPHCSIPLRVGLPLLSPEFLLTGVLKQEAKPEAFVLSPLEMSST
Chain of UniProt Q02750 (Q02750 whole entry, looked up): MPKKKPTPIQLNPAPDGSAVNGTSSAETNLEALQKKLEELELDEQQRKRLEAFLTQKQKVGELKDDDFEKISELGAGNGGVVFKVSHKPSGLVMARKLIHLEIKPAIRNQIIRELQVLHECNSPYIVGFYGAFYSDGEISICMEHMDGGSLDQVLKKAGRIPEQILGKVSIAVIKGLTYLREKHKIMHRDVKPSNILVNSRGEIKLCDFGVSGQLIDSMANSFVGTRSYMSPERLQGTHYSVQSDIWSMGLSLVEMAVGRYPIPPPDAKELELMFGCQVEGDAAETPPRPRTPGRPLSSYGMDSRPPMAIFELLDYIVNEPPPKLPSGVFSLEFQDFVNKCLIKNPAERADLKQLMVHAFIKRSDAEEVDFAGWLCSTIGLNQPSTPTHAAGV
Chain of UniProt Q8IWA4 (Q8IWA4 whole entry, looked up): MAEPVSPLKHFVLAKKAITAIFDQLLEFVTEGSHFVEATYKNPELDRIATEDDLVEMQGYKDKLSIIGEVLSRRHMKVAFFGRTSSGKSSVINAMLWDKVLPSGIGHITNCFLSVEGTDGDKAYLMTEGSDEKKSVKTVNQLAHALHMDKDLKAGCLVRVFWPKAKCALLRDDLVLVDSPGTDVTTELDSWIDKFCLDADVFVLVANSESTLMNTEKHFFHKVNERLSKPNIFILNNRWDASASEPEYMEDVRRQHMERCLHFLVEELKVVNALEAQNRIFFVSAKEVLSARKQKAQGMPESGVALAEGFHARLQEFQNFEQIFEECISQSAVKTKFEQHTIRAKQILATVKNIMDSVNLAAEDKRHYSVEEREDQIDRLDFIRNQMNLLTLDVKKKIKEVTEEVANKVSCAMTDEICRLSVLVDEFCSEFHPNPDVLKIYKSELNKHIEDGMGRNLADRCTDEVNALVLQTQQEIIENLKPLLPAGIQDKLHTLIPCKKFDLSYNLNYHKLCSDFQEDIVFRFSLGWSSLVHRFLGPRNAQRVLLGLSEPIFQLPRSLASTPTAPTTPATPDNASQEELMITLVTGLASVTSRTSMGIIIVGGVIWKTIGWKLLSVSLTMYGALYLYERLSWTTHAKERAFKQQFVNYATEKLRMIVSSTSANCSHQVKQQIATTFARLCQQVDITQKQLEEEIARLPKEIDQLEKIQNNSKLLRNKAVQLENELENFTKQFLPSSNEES
Chain of UniProt P29966 (P29966 whole entry, looked up): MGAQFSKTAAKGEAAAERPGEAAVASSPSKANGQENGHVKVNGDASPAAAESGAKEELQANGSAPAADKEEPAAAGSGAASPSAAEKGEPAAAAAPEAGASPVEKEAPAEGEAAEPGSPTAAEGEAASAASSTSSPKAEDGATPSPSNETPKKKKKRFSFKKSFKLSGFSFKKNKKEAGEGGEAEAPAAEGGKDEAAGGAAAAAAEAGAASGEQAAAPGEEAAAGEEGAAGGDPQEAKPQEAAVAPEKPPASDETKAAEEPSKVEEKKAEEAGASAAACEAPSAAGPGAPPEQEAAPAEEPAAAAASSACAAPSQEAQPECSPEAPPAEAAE

Target | log2 fold change [1] | log2 fold change (volasertib) | log2 fold change [2] | log2 fold change (epoxomicin) | log2 fold change [3] | log2 fold change [4] | log2 fold change [5] | log2 fold change (rosiglitazone) | log2 fold change [6] | log2 fold change [7] | log2 fold change (saracatinib) | log2 fold change (sotrastaurin) | log2 fold change (alvocidib) | log2 fold change (Tubastatin A) | log2 fold change [8] | log2 fold change (defactinib) | log2 fold change (rucaparib) | log2 fold change [9] | log2 fold change (encorafenib) | log2 fold change [10]
MED16 (UniProt Q9Y2X0) | 0.128 | 0.101 | 0.004 | -0.262 | -0.002 | 0.031 | 0.086 | 0.05 | 0.087 | 0.06 | -0.006 | -0.044 | -0.236 | -0.098 | 0.074 | -0.009 | -0.004 | 0.043 | -0.025 | -0.052
LMF2 (UniProt Q9BU23) | -0.109 | -0.332 (active) | -0.027 | 0 | -0.053 | 0.12 | -0.017 | 0.039 | -0.007 | -0.035 | 0.006 | -0.043 | 0.035 | 0.048 | 0.007 | 0 | 0.082 | -0.02 | 0.052 | -0.04
IMMT isoform 4 (UniProt Q16891) | -0.131 | -0.099 | 0.013 | 0.035 | 0.015 | -0.004 | 0.002 | 0.002 | -0.047 | -0.325 (active) | -0.012 | -0.002 | -0.009 | -0.033 | -0.014 | -0.012 | -0.055 | -0.007 | 0.012 | 0.002
MARCKS (UniProt P29966) | 0.035 | -0.027 | -0.091 | -0.044 | 0 | 0.268 (active) | -0.043 | 0.03 | -0.014 | 0.089 | 0.019 | 0.077 | -0.016 | 0.039 | 0.005 | 0.009 | -0.02 | -0.02 | -0.014 | 0.002
IKZF1 (UniProt Q13422) | 0.079 | -0.067 | 0.053 | -0.052 | 0.018 | -0.048 | 0.024 | 0.008 | 0.051 | -0.239 | 0.038 | -0.133 | -0.127 | -0.018 | -0.042 | -0.1 | -0.026 | -0.029 | -0.052 | -0.008
LRPPRC (UniProt P42704) | -0.413 | -0.801 | 0.161 | 0.277 | -0.243 | 0.01 | 0.334 | 0.214 | 0.177 | -0.323 | -0.281 | -0.874 | -0.58 | 0.316 | -0.241 | -0.346 | 0.395 | -0.175 | 0.116 | -0.103
MFN1 (UniProt Q8IWA4) | -0.099 | -0.136 | -0.056 | 0.079 | 0.015 | -0.024 | -0.025 | 0.32 | -0.045 | -0.295 (active) | -0.029 | 0.016 | -0.076 | 0.025 | -0.019 | -0.074 | -0.015 | 0.023 | 0.038 | 0
LMNA (UniProt P02545) | 0.008 | -0.15 | 0.01 | -0.014 | -0.022 | 0.057 | 0.009 | -0.025 | -0.006 | 0 | 0.041 | -0.083 | -0.214 (active) | -0.033 | 0.003 | -0.121 | -0.08 | -0.138 | -0.019 | 0.042
MDC1 (UniProt Q14676) | 0 | -0.074 | -0.028 | 0.039 | -0.03 | 0.384 | 0.015 | 0.019 | 0.527 (active) | 0.069 | -0.194 | -0.003 | 0.027 | 0.011 | -0.162 | -0.012 | 0.082 | 0.119 | 0.075 | -0.067
L2HGDH (UniProt Q9H9P8) | -0.088 | -0.014 | 0.006 | -0.02 | -0.023 | -0.067 | -0.027 | 0.031 | -0.11 | -0.325 (active) | -0.009 | 0.091 | -0.039 | -0.002 | -0.017 | -0.011 | -0.005 | 0.012 | -0.022 | 0.049
IPO13 (UniProt O94829) | -0.367 (active) | -0.291 (active) | -0.081 | 0.048 | 0.015 | -0.084 | -0.013 | 0.072 | 0.048 | -0.333 (active) | 0.111 | -0.123 | 0.013 | -0.03 | 0.001 | -0.04 | -0.016 | -0.109 | 0.039 | 0.033
KPNA1 (UniProt P52294) | -0.039 | -0.312 (active) | 0.115 | -0.051 | 0.022 | 0.004 | 0.055 | 0.055 | 0.104 | -0.082 | -0.014 | -0.174 | -0.019 | 0.021 | 0.006 | -0.064 | 0.151 | -0.078 | 0.197 | 0
MAP2K1 (UniProt Q02750) | -0.017 | -0.058 | 0.024 | 0.053 | -0.006 | -0.092 | 0.032 | 0.029 | -0.06 | -0.113 | 0.02 | 0.028 | -0.05 | -0.018 | -0.053 | -0.011 | -0.049 | -0.005 | 0.005 | 0.009
LYPLA2 (UniProt O95372) | 0.049 | -0.033 | 0.018 | 0.521 (active) | 0.025 | -0.05 | 0.108 | -0.021 | -0.053 | 0.098 | -0.063 | -0.039 | -0.126 | 0.018 | 0.007 | -0.09 | -0.041 | -0.01 | -0.031 | 0.087
MAIP1 (UniProt Q8WWC4) | -0.086 | -0.098 | -0.023 | -0.068 | 0.034 | -0.015 | 0.026 | -0.001 | -0.052 | -0.396 (active) | 0.03 | 0.06 | -0.058 | 0.028 | 0.002 | -0.054 | -0.039 | -0.04 | 0.048 | 0.008
KIF21A isoform 4 (UniProt Q7Z4S6) | 0.073 | -0.019 | 0.038 | 0.066 | -0.037 | -0.121 | 0.013 | 0.033 | 0.054 | 0.076 | 0.001 | -0.006 | 0.134 | 0.094 | 0.001 | 0.016 | 0.109 | 0.077 | 0.175 | -0.072
